From the supplement of paper PMC10849652
About 8,800 targets were measured; listed, in parts, are those with a hit and a random draw of the rest. About 0.5% of all pairs of compound and target were hits.

Columns and labels:
Assay in all cases: log2 fold change, soluble protein after heating vs DMSO (PISA); higher = thermal stabilisation; K562 lysate, 10 uM; active = over 0.2 and 3.5 SD of the protein, either way, in both replicates (recomputed)
erlotinib = compound: C#Cc1cccc(Nc2ncnc3cc(OCCOC)c(OCCOC)cc23)c1 [erlotinib]
Procedure, shortened: (§1)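 Soluble protein was defined as the supernatant remaining after 21,000xg for 90 min, following pooling of heated aliquots and adjustment to 0.5% NP-40 at 4°C. Before that, crude K562 extract at 1 mg/mL protein in PBS pH 7.4 with 1 mM MgCl2 was treated with 10 μM compound for 30 min and heated for 3 min across 48°C-58°C. Quantification used TMTpro 16plex LC-MS/MS with channel sums equalised, and values are log-two fold changes in thermal stability relative to solvent controls from duplicates.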

[1] = compound: C/C(=N\NC(=O)C1=CC(=CC=C1)S(=O)(=O)N2CCOCC2)/C3=C(C=CC(=C3)Cl)O
Procedure, shortened: as §1

[2] = compound: C1=CC(=CC=C1C2=NC3=C(N2)C=C(C=C3)C(=O)N)OC4=CC=C(C=C4)Cl
Procedure, shortened: as §1

[3] = compound: C1=CC2=C(C=CC(=C2)/C=C\3/C(=O)NC(=NCC4=CC=CS4)S3)N=C1
Procedure, shortened: as §1

[4] = compound: C1=CC2=NC=CN=C2C=C1/C=C/3\C(=O)NC(=O)S3
Procedure, shortened: as §1

[5] = compound: C1=CC=C(C=C1)C2=NC(=C(N2)C3=CC=NC=C3)C4=CC(=C(C=C4)Cl)O
Procedure, shortened: as §1

[6] = compound: C1=CC=C2C(=C1)C3=NNC4=CC=CC(=C43)C2=O
Procedure, shortened: as §1

[7] = compound: C1CCN(C1)C(=O)NC2=CC=CC(=C2)NC3=NC=C(C(=N3)NCCC4=CN=CN4)Br
Procedure, shortened: as §1

[8] = compound: C1CN(CCC1(CC2=CC=C(C=C2)Cl)N)C3=NC=NC4=C3C=CN4
Procedure, shortened: as §1

IRAK-1-4 Inhibitor I = compound: C1COCCN1CCN2C3=CC=CC=C3N=C2NC(=O)C4=CC(=CC=C4)[N+](=O)[O-] [IRAK-1-4 Inhibitor I]
Procedure, shortened: as §1

Measured: log2 fold change

PLEKHF1 (UniProt Q96S99)
inactive: erlotinib 0.027 | [1] 0.032 | [2] -0.067 | [3] 0.006 | [4] 0.05 | [5] 0.017 | [6] -0.019 | [7] -0.032 | [8] 0.029 | IRAK-1-4 Inhibitor I -0.024

PRKCA (UniProt P17252)
inactive: erlotinib 0.031 | [1] -0.086 | [2] -0.019 | [3] 0.108 | [4] 0 | [5] 0.044 | [6] -0.088 | [7] -0.037 | [8] 0.044 | IRAK-1-4 Inhibitor I 0.005

PDE2A (UniProt O00408)
Sequence of UniProt O00408 (O00408 whole entry, looked up): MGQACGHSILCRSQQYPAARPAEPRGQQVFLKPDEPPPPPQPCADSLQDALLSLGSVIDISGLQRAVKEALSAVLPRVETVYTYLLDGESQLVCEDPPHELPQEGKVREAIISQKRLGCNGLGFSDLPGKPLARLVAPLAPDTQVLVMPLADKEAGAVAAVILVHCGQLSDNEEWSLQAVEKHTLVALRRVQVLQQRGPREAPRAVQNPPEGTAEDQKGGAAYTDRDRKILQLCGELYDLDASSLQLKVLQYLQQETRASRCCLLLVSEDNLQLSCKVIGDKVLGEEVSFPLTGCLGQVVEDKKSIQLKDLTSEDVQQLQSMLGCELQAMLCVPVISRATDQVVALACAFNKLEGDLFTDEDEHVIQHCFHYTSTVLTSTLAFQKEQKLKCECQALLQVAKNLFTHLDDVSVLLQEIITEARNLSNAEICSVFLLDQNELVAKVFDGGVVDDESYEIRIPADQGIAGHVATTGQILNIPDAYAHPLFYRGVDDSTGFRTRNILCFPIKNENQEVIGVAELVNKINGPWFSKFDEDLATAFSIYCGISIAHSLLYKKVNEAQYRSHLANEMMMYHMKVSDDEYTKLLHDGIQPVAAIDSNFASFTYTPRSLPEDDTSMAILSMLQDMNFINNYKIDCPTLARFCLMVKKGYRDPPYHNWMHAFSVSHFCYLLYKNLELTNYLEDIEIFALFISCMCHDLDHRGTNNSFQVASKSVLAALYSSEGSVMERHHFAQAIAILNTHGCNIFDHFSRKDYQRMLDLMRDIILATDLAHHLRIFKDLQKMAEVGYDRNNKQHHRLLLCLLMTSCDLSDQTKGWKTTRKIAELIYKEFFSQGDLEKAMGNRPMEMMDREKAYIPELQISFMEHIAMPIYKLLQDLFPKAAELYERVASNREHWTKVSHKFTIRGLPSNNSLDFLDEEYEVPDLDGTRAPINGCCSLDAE
inactive: erlotinib -0.015 | [1] 0.082 | [2] 0.12 | [3] -0.337 | [4] -0.055 | [5] 0.249 | [6] -0.257 | [7] 0.001 | [8] -0.027 | IRAK-1-4 Inhibitor I 0.18

PFKP (UniProt Q01813)
Sequence of UniProt Q01813 (Q01813 whole entry, looked up): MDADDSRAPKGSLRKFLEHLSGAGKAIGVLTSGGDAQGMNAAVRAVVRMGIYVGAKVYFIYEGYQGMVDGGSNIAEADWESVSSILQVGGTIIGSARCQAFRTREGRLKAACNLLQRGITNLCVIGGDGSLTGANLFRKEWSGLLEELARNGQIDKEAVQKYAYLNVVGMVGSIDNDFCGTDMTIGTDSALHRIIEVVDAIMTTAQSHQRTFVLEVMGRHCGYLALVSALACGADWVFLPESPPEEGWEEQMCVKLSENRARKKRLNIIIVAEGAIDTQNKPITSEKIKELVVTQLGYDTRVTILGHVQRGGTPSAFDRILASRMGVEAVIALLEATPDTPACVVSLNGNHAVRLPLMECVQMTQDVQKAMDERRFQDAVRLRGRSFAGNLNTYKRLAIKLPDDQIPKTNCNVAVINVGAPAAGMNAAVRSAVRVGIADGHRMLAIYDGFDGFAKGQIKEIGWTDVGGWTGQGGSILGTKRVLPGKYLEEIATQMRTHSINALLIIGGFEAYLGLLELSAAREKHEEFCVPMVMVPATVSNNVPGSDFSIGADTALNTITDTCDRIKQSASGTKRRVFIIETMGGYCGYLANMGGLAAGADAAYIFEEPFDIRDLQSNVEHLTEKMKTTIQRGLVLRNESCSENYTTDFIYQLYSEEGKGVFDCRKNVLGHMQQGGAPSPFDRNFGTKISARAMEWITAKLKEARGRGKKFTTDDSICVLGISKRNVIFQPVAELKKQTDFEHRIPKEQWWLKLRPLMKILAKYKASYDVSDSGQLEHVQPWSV
inactive: erlotinib -0.01 | [1] -0.006 | [2] 0.019 | [3] -0.001 | [4] -0.01 | [5] 0 | [6] 0.032 | [7] 0.033 | [8] 0.031 | IRAK-1-4 Inhibitor I -0.003

PPP1R12B isoform 6 (UniProt O60237)
Sequence of UniProt O60237 (O60237 whole entry, looked up): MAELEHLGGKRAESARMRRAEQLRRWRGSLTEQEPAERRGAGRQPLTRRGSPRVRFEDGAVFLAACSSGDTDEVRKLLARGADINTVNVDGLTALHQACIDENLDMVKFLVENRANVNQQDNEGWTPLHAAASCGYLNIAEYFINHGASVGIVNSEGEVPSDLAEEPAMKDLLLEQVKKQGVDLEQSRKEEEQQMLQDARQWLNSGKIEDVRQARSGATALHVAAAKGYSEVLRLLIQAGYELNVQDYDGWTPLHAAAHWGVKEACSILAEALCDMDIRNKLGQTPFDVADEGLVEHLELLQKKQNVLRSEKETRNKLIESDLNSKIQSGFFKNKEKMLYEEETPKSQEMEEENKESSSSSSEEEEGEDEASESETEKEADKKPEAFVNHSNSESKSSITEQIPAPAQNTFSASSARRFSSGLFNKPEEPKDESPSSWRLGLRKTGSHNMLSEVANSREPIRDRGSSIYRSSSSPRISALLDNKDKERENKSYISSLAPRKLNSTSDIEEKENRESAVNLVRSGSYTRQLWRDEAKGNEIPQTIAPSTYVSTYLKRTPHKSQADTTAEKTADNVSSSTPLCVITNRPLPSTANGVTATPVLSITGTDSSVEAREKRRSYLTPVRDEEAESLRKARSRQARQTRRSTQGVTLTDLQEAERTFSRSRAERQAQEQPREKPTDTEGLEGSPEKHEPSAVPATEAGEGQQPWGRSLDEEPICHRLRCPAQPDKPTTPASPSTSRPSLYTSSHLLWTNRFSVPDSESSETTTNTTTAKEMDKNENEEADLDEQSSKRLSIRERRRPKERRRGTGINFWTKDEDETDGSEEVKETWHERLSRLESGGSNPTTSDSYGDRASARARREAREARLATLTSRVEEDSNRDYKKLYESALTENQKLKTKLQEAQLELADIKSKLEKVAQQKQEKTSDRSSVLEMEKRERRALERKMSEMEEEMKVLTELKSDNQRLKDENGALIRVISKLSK
inactive: erlotinib -0.081 | [1] 0.025 | [2] -0.103 | [3] -0.08 | [4] 0.057 | [5] -0.053 | [6] -0.07 | [7] -0.123 | [8] 0.037 | IRAK-1-4 Inhibitor I 0.153

PPT2 isoform 3 (UniProt Q9UMR5)
inactive: erlotinib 0.038 | [1] -0.113 | [2] 0.001 | [3] 0.014 | [4] -0.012 | [5] -0.057 | [6] 0.042 | [7] 0.01 | [8] 0.043 | IRAK-1-4 Inhibitor I 0.122

PTPN1 (UniProt P18031)
Sequence of UniProt P18031 (P18031 whole entry, looked up): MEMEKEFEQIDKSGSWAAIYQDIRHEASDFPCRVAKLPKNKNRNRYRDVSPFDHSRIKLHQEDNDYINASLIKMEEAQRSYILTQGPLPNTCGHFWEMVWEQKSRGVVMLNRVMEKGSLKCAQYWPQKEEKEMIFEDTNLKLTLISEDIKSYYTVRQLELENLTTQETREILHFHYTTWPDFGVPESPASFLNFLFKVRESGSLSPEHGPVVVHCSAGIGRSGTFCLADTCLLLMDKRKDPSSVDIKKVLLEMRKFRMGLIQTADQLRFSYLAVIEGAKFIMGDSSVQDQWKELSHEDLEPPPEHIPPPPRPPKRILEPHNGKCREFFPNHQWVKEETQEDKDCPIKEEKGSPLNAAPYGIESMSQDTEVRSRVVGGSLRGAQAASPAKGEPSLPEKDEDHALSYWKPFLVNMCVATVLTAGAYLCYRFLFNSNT
inactive: erlotinib -0.007 | [1] 0.065 | [2] -0.015 | [3] 0.025 | [4] -0.011 | [5] -0.005 | [6] -0.019 | [7] 0.027 | [8] -0.017 | IRAK-1-4 Inhibitor I 0.024

PGGT1B (UniProt P53609)
Sequence of UniProt P53609 (P53609 whole entry, looked up): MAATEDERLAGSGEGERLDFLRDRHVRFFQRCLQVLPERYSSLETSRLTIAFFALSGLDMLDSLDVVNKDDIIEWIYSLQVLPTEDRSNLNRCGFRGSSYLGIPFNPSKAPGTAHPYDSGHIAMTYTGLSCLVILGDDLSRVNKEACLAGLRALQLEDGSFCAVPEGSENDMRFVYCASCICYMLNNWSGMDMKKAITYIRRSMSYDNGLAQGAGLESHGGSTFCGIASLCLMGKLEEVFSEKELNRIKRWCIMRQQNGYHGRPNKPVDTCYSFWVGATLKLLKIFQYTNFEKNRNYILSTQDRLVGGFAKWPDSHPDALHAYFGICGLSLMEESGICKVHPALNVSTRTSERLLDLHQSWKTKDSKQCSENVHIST
inactive: erlotinib -0.02 | [1] 0.039 | [2] -0.076 | [3] -0.011 | [4] 0.047 | [5] 0.14 | [6] 0.045 | [7] 0.008 | [8] -0.018 | IRAK-1-4 Inhibitor I -0.006

PGPEP1 (UniProt Q9NXJ5)
inactive: erlotinib -0.003 | [1] 0.102 | [2] -0.053 | [3] -0.046 | [4] 0.013 | [5] 0.014 | [6] -0.018 | [7] -0.059 | [8] 0.001 | IRAK-1-4 Inhibitor I -0.003

PRKCSH isoform 2 (UniProt P14314)
inactive: erlotinib 0.038 | [1] -0.107 | [2] 0.084 | [3] 0.024 | [4] 0.001 | [5] -0.054 | [6] -0.011 | [7] -0.009 | [8] 0.015 | IRAK-1-4 Inhibitor I 0.001

PMS1 (UniProt P54277)
Sequence of UniProt P54277 (P54277 whole entry, looked up): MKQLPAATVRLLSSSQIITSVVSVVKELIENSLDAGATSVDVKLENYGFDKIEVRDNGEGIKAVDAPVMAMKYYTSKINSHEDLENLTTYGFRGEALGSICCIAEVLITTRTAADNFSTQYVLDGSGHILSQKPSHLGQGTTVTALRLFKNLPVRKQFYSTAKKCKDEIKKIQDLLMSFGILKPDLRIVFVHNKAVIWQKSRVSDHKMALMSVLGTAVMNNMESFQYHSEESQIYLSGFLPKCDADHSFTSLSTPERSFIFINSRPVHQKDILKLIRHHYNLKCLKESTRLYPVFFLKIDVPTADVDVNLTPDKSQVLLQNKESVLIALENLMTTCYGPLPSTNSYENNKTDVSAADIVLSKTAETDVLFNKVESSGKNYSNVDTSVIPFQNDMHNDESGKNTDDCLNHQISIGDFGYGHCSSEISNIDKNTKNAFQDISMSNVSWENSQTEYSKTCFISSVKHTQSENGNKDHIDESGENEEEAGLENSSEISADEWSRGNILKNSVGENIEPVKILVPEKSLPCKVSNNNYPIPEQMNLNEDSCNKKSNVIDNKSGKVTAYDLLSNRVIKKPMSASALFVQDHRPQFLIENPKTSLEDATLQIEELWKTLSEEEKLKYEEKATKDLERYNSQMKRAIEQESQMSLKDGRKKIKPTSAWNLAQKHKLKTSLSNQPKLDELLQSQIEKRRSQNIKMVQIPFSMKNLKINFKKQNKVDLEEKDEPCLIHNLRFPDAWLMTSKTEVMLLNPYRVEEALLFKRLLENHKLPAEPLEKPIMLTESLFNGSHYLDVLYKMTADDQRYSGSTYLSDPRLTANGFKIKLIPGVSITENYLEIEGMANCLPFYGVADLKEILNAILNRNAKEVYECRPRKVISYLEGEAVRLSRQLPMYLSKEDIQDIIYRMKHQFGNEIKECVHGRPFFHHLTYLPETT
inactive: erlotinib -0.024 | [1] 0.012 | [2] 0.041 | [3] -0.002 | [4] 0.106 | [5] 0.03 | [6] -0.094 | [7] -0.002 | [8] 0.016 | IRAK-1-4 Inhibitor I -0.027

PPP2R5C isoform 5 (UniProt Q13362)
Sequence of UniProt Q13362 (Q13362 whole entry, looked up): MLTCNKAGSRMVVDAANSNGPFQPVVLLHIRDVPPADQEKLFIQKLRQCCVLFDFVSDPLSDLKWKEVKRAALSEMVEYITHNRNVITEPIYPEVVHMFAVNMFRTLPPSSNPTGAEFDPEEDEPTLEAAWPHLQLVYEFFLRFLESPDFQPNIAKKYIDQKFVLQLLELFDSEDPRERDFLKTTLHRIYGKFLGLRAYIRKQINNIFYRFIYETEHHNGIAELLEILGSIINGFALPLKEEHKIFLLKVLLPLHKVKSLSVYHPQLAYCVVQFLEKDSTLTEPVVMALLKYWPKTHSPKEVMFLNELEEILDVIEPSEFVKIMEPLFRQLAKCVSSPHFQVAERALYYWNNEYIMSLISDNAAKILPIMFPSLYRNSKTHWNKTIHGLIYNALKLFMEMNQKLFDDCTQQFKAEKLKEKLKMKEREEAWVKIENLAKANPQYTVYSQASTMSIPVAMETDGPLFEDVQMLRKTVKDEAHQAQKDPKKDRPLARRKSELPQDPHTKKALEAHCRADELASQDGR
inactive: erlotinib -0.013 | [1] -0.025 | [2] -0.009 | [3] -0.025 | [4] 0.016 | [5] -0.002 | [6] -0.039 | [7] 0.01 | [8] 0.027 | IRAK-1-4 Inhibitor I 0.013

PYCR2 (UniProt Q96C36)
inactive: erlotinib -0.013 | [1] 0.014 | [2] 0.011 | [3] -0.005 | [4] -0.013 | [5] 0.003 | [6] -0.04 | [7] 0.007 | [8] 0.01 | IRAK-1-4 Inhibitor I 0.031

PPP2CA (UniProt P67775)
inactive: erlotinib -0.088 | [1] 0.134 | [2] -0.057 | [3] -0.045 | [4] -0.007 | [5] 0.064 | [6] 0.016 | [7] 0.106 | [8] -0.027 | IRAK-1-4 Inhibitor I -0.041

PRKRA (UniProt O75569)
inactive: erlotinib 0.016 | [1] -0.1 | [2] -0.061 | [3] -0.01 | [4] 0.08 | [5] 0.012 | [6] -0.012 | [7] -0.074 | [8] 0.018 | IRAK-1-4 Inhibitor I 0.033
